The text below walks through data of PubChem BioAssay AID449762 (Southern Research Specialized Biocontainment Screening …, 2010).

About 1,900 (0.58%) of roughly 330,000 compounds were called active. Another 4% or so got no clear call; they are omitted. Only a sample is shown. Potency and affinity values are given separately. A number with no mark means an inactive call. Rule as the data show it: inconclusive = inhibition above about 70% without an active follow-up result; inactive = below that.

By inhibition is commonly meant the change of the read-out against control, counted positive when it falls.

The experiment is described as follows: M. tuberculosis growth inhibition, HTS (AID 449762).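 Also: bacterial growth assessed after seven days of incubation.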 Conditions: M. tuberculosis H37Rv growth inhibition, 7H9 media; at 25 µM; hits give high values.
`COc1ccc(CCC(=O)NCCCNC(=O)CCc2ccc(OC)cc2)cc1`: the inhibition is 8.41%.

For `CCCCc1cc(=O)oc2cc(C)cc(OC(C)C(=O)NC(Cc3c[nH]c4ccc(O)cc34)C(=O)O)c12` (centres undefined), the inhibition was -11.4%.

On to `O=C(COC(=O)c1ccccc1Br)Nc1ccc(F)cc1`, for which the inhibition is 45.4%.

Take `O=C(Nc1ccc(F)cc1)c1cccc(NC(=O)C2C3CC4OC(=O)C2C4C3)c1` (centres undefined): the inhibition was -6.31%.

On to `O=C1CC(/C=C/c2ccncc2)=Nc2ccccc2N1`, for which the inhibition was -0.65%.

`O=C1CC(/C=C/c2ccccc2)=Nc2ccccc2N1`: the inhibition is -1.18%.

`CCCCNS(=O)(=O)c1ccc(NC(=O)Cc2ccc(OC)cc2)cc1`: the inhibition was -0.2%.

As for `O=C(NCCCN1CCOCC1)c1cc(S(=O)(=O)N2CCOCC2)ccc1Cl`, the inhibition is -0.79%.

As for `Cc1cc(-n2c(C)c3c(C)nnc(C)c3c2C)ccc1N`, the inhibition is -1.53%.

In the case of `Cc1ccc(-n2c(C)c3c(C)nnc(C)c3c2C)cc1C`, the inhibition was 39.9%.

Regarding `COc1cc(NS(C)(=O)=O)c(OC)cc1NC(=O)c1ccccc1`, the inhibition is -13.2%.

`N#Cc1cccc2c1-c1ccccc1/C2=N/NC(N)=S`: the inhibition was 11.6%.

As to `NC(=O)N/N=C1\c2ccccc2-c2c(C(N)=O)cccc21`, the inhibition was -8.45%.

Regarding `COc1cccc(C(=O)NCC2CCCN2S(=O)(=O)c2cccs2)c1` (centres undefined), the inhibition is -3.52%.

Regarding `CNC(=S)n1cnc(N)n1`, the inhibition is -9.24%.

`CCOC(=O)CNC(=S)n1ncnc1N`: the inhibition was -5.34%.

Regarding `CCc1nc2nc(C)c(NS(=O)(=O)c3ccc(Br)s3)c(=O)n2[nH]1`, the inhibition was -4.89%.

For `CCC1CCCCN1C(=O)c1ccc2c(c1)C(=O)N(c1ccc(C)cc1)C2=O` (centres undefined), the inhibition was 7.37%.

As to `CNC(=S)NC1CC2CCC(C1)N2Cc1ccccc1` (centres undefined), the inhibition is -6.1%.

`CCNC(=S)NC1CC2CCCC(C1)N2Cc1ccc(C)cc1` (centres undefined): the inhibition is -6.09%.

Take `CNC(=S)NC1CC2CCCC(C1)N2Cc1ccc(C)cc1` (centres undefined): the inhibition is -9.32%.

Consider `CCc1ccc(NC(=S)NC2CC3CCCC(C2)N3Cc2ccccc2)cc1` (centres undefined), for which the inhibition was 9.67%.

As to `C/C(N)=C(/C#N)C(=O)COC(=O)CCSc1ccccc1Cl`, the inhibition was -0.73%.

`O=C(Nc1ccc(Br)cc1Br)c1cccc2c1C(=O)N(C1CCCCC1)C2`: the inhibition was 10.8%.

Consider `CC(C)C[C@H](NC(=O)CCCn1nnc2ccccc2c1=O)C(=O)O`, for which the inhibition was 7.06%.

For the molecule `Cc1cc(C)c2c(CC(=O)NNC(=O)c3ccccc3)coc2c1`, the inhibition was -11.5%.

Consider `COc1ccc(N=Nc2ccc3ccccc3c2)c(O)c1`, for which the inhibition is 53.5%.

Consider `COc1cc(N=Nc2ccccc2C(=O)O)ccc1O`, for which the inhibition was 5.29%.

Turning to `O=C(Nc1ccccn1)c1cc2ccccc2o1`, the inhibition was 3.67%.

Regarding `Cc1ccnc(NC(=O)c2cc3ccccc3oc2=O)c1`, the inhibition was 45.2%.

Regarding `O=C(CN1C(=O)NC2(CCCc3ccccc32)C1=O)NCCc1ccc(F)cc1` (centres undefined), the inhibition was 1.6%.

On to `O=C(CSc1ccccc1)N1CCN(c2ccc(F)cc2)CC1`, for which the inhibition was -5.77%.

Turning to `COc1cccc(/C=C/C(=O)OCC(=O)Nc2ccc(N3CCOCC3)cc2)c1OC`, the inhibition was -2.5%.

For `COC(=O)CSc1nnc(CNc2nc(-c3ccccc3)cs2)n1C`, the inhibition was -7.67%.

Regarding `CC(C)OC(=O)CSc1nnc(CNc2nc(-c3ccccc3)cs2)n1C`, the inhibition is 0.34%.

Consider `COC(=O)[C@H](CC(C)C)NS(=O)(=O)N[C@@H](CC(C)C)C(=O)OC`, for which the inhibition was -8.61%.

Consider `CC1(C)Cc2c(sc(NC(=O)C(=O)N3CCCC3)c2C(=O)O)CO1`, for which the inhibition was 1.82%.

In the case of `COC(=O)c1c(NC(=O)C(=O)N2CCCCC2)sc2c1CC(C)(C)OC2`, the inhibition was 5.56%.

Regarding `COc1ccc2ccc3c(c2c1)N=CC1(O3)N(C)c2ccccc2C1(C)C` (centres undefined), the inhibition is -4.4%.

For the molecule `COc1ccc(N2CCN(C(=O)COCC(=O)O)CC2)cc1`, the inhibition was -6.23%.

Regarding `COc1ccc(C(=O)NCCS(=O)(=O)N2CCN(C(=O)c3ccco3)CC2)cc1`, the inhibition was -5.88%.

Consider `COc1ccc(C(=O)CSc2n[nH]c(=O)[nH]c2=O)cc1`, for which the inhibition was -1.42%.

In the case of `O=C(CSc1n[nH]c(=O)[nH]c1=O)c1ccccc1`, the inhibition is 51.6%.

For the molecule `COc1ccc(NC(=S)NC2CCCCC2)c(OC)c1`, the inhibition is 4.99%.

Consider `CCOc1ccccc1C(=O)N1CCN=C1SCc1cccnc1`, for which the inhibition was 10.2%.

Consider `O=C(c1cc2ccccc2o1)N1CCN(S(=O)(=O)c2cccs2)CC1`, for which the inhibition was 0.69%.

Turning to `O=C(c1ccco1)N1CCN(S(=O)(=O)c2ccc(Cl)s2)CC1`, the inhibition was -11.2%.

Turning to `CCOC(=O)Cc1nnc(NC(=O)c2ccccc2OC)s1`, the inhibition is -7.9%.

With `N#Cc1ccc(S(=O)(=O)N2CCCN(c3nc4ccc(Cl)cc4s3)CC2)cc1`, the inhibition is -8.22%.

Take `O=[N+]([O-])c1ccc(N2CCN(Cc3ccc(Br)o3)CC2)cc1`: the inhibition is 2.93%.

As for `Clc1ccc(N2CCN(Cc3ccc(Br)o3)CC2)cc1`, the inhibition was 0.17%.

In the case of `COc1ccc(N(CC(=O)N/N=C/c2ccco2)S(=O)(=O)c2ccccc2)cc1`, the inhibition was -4.51%.

Take `O=C(c1ccoc1)N1CCC(CO)(CCc2ccccc2)CC1`: the inhibition is -5.69%.

In the case of `O=C(COc1ccccc1[N+](=O)[O-])Nc1ccccc1N1CCCCC1`, the inhibition was -4.5%.

With `COC(=O)c1c(C)[nH]c(C(=O)/C=C/c2ccccc2Cl)c1C`, the inhibition was 3.39%.

In the case of `O=C(COc1ccccc1)Nc1sc2c(c1C(=O)NCc1cccnc1)CCCC2`, the inhibition was -7.35%.

Regarding `O=C(Nc1sc2c(c1C(=O)NCc1cccnc1)CCCC2)c1ccco1`, the inhibition is -2.45%.

Regarding `O=C(Nc1c2c(nn1-c1ccc(F)cc1)CS(=O)(=O)C2)c1ccc2c(c1)OCO2`, the inhibition is -6.48%.

With `COc1ccc(C(=O)/C=C/c2cn(CC(O)CN3CCN(C)CC3)c3ccccc23)cc1OC` (centres undefined), the inhibition was 8.14%.

With `Cn1cc(/C=C/C(=O)c2ccccc2)c2ccccc21`, the inhibition is 58.1%.

With `Cc1cc(C)c(CN2CCC(n3nccc3NC(=O)CCOc3ccccc3)CC2)cc1C`, the inhibition was 67.4%.

Regarding `O=C(Nc1ccc(-c2ccccc2)cc1)c1ccccc1`, the inhibition was 9.06%.

As for `COc1ccc(OCCN(C)CC(=O)Nc2c(C)cccc2C)cc1`, the inhibition is -3.93%.

With `Cc1c(C(=O)Nc2ccc(F)c(F)c2)oc2ccc(S(=O)(=O)N3CCCCC3)cc12`, the inhibition was 4.31%.

Turning to `Fc1ccc(Nc2ncnc3ccccc23)cc1`, the inhibition is 4.5%.

`N=c1c2ccccc2nnn1-c1ccc(C(F)(F)F)cc1`: the inhibition is -1.84%.

Consider `O=C(Nc1ncc2c(n1)-c1ccccc1OC2)c1ccc(Cl)cc1Cl`, for which the inhibition is -7.91%.

Turning to `CCCCc1ncc(CN2CCN(Cc3ccc(C)cc3)C(CCO)C2)[nH]1` (centres undefined), the inhibition was 0.18%.

With `COc1ccc(NC(=O)C(=S)NC2CCCCC2)cc1`, the inhibition was 8.92%.

For `C=CCc1c(C)nc(C)nc1N/N=C/c1ccc(F)cc1`, the inhibition is 6.56%.

In the case of `C=CCc1c(C)nc(C)nc1N/N=C/c1ccccc1`, the inhibition was -2.25%.

Consider `C#CCOCCOCCOCCNc1nc(N2CCN(C(=O)[C@H](CCC(=O)O)n3cc([C@@H](N)[C@H](C)CC)nn3)CC2)nc(N2CCN(C(=O)[C@H](CCC(=O)O)n3cc([C@@H](N)CCSC)nn3)CC2)n1`, for which the inhibition is 3.47%.

With `O=C1C=C(c2ccc3c(c2)oc2ccccc23)C[C@@H](c2ccc3c(c2)OCO3)C1`, the inhibition is 36.8%.

On to `c1ccc(C2[C@H]3CN(CC4CCCCC4)[C@H](c4ccccc4)C34CC2(c2ccccc2)C4)cc1` (some centres undefined), for which the inhibition was 2.3%.

With `FC(F)(F)c1ccc(C2[C@H]3CN(CC4CCCCC4)[C@H](c4ccccc4)C34CC2(c2cccnc2)C4)cc1` (some centres undefined), the inhibition is 58%.

`CC(C)(C#CCCCCC#CC(C)(C)[N+](C)(C)C)[N+](C)(C)C`: the inhibition is -2.46%.

As to `Cc1ccc(/C=C/C(=O)c2ccc(C)cc2)cc1`, the inhibition was -12.1%.

`Cc1ccc(C(=O)/C=C/C(=O)O)cc1`: the inhibition is -2.7%.

Regarding `Cc1cc(Nc2ccc(C(=O)O)cc2)n2nc(C)nc2n1`, the inhibition was -2.73%.

Regarding `O=C(Nc1ccccc1)c1nc2ccccc2s1`, the inhibition was 23.7%.

For `O=C(COc1ccccc1)Nc1nnc(-c2ccccc2Cl)o1`, the inhibition was 28.7%.

In the case of `OC1CCCN(Cc2nc(Cc3ccccc3Cl)no2)C1` (centres undefined), the inhibition was -6.97%.

Take `O=C(O)c1ccccc1Nc1cccc(OCc2ccc3ccccc3n2)c1`: the inhibition was -1.2%.

With `CCCCC[C@@H](O)c1cc2ccccc2c(=O)o1`, the inhibition is -0.25%.

Regarding `CCc1ccc2c(c1)C(c1ccc(N3CCOCC3)cc1)=NNC(c1ccncc1)=N2`, the inhibition was 44.4%.

Take `CCOC(=O)C1CCCN(C(=O)CCCn2c(=O)c3cccn3c3cccnc32)C1` (centres undefined): the inhibition is 1.46%.

For `Cc1ccc(N2CC(C(=O)N3CCC(C(=O)Nc4ccc(Br)cc4)CC3)CC2=O)cc1` (centres undefined), the inhibition is 32.6%.

Regarding `CCc1ccc(N=c2c([N+](=O)[O-])nn(-c3ccccc3)n2O)cc1`, the inhibition was 64.6%.

For the molecule `COc1ccccc1N=c1c2c([N+](=O)[O-])cc([N+](=O)[O-])cc2n(O)n1-c1ccccc1OC`, the inhibition was -0.38%.

Turning to `COc1ccc(C(=O)N(CC2CCCO2)C(C(=O)NC2CCCC2)c2ccc(C)cc2)cc1OC` (centres undefined), the inhibition was -13.5%.

As for `COc1ccc(C(=O)CN2CC(C)SC2=Nc2ccc(Cl)cc2)cc1` (centres undefined), the inhibition was 13.6%.

Turning to `O=C1O/C(=C/c2ccccc2)c2ccccc21`, the inhibition was 4.48%.

For `CN(C)/C=C1/OC(=O)C(C#N)=C1c1ccc(Cl)cc1`, the inhibition was -3.95%.

On to `O=C1CC(c2ccc(Cl)cc2)CC(=O)C1CS(=O)(=O)c1ccccc1` (centres undefined), for which the inhibition was 5.94%.
